In the library only some 7.9% were active in any assay of this set; here they are far more common.
HT1080NT lethal: kills 2HG-producing HT-1080-NT fibrosarcoma cells. HT-1080-NT fibrosarcoma viability, CellTiter-Glo ATP luminescence, 48 h. Potency, µM (titrated, usually from 46.1 µM), inactives show top-dose activity, negative = less viability, most hits filed as cytotoxic. actives 1.6% (n = 360,000). AID 686970;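 note: NT is the 2HG producing partner of a matched IDH1 knockdown line; 0% = DMSO-treated cells and -100% = media-only wells without cells; nearly all actives have a fitted effect of over 55% in size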
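Viability by CellTiter-Glo luminescence after 48 h compound exposure at 37C of HT-1080-NT cells (750/well, RPMI, 5% FBS). % activity scaled between DMSO wells and medium-only wells, then curve-fitted and categorized by curve class.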
KB-3-1 tox: KB-3-1 parental cell cytotoxicity; KB-3-1 viability, CellTiter-Glo ATP luminescence, 72 h; Potency, µM (top dose mostly 46.1 µM), most hits filed as cytotoxic; actives 1.4% (n = 400,000); AID 1347075; note: % is set by controls: 0 for no effect and ±100 for the full control effect; nearly all actives have a fitted effect of over 60% in size
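Viability of parental KB-3-1 cells, measured by CellTiter-Glo luminescence, followed a 72 h incubation at 37 °C with pinned compounds in phenol-red-free DMEM containing 10% FBS.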
KB-V1 MDR tox: KB-V1 MDR subline cytotoxicity. actives 3.4% (n = 400,000). Potency, µM (series often up to 46.1 µM), usual class: cytotoxic. KB-V1 MDR cells viability, CellTiter-Glo, 72 h; note: % is set by controls: 0 for no effect and ±100 for the full control effect; nearly all actives have a fitted effect of over 60% in size
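Cytotoxicity toward P-gp-expressing KB-V1 cells was determined as loss of CellTiter-Glo luminescence after 72 h at 37 degrees C. Compounds were tested in quantitative HTS format across a concentration range, with curves fitted to normalized data.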
MCF10A rereplic: DNA re-replication induction in MCF 10a cells; MCF 10A DNA re-replication, Hoechst nuclear intensity, 48 h; Potency, µM (highest dose often 46.1 µM), inactives show at the top dose activity, positive = re-replication, actives largely listed as activators; actives 2.9% (n = 350,000); AID 624296; note: % of control where 0% means no effect; nearly all actives have a fitted effect of over 50% in size
SW480 rerep: DNA re-replication induction in SW480 cells; actives 1.8% (n = 340,000); SW480 DNA re-replication, Hoechst DNA content imaging, 48 h; Potency, µM (series often up to 46.1 µM), inactives show top-dose re-replication activation, actives largely listed as activators; note: % of control where 0% means no effect; nearly all actives have a fitted effect of over 55% in size
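DNA re-replication was detected as more nuclei of elevated Hoechst intensity after 48 hr exposure to compound (23 nL pinned per well of 250 cells).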
HT1080 IDH1KD tx: kills HT-1080 cells with IDH1 knockdown; HT-1080 IDH1 knockdown viability, ATP luminescence, 48 h; Potency, µM (series often up to 46.1 µM), for inactives: top-dose activity, negative = toxicity, hits mostly cytotoxic; actives 2% (n = 360,000);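 note: 0% = DMSO wells and -100% = cell-free medium wells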
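% activity derives from luminescence (CellTiter-Glo), normalised to DMSO and no-cell wells. HT-1080-IDH1KD cells, 750/well, had 48 h compound exposure at 37 °C.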
The depositor's hits bear a star; i = inactive; ? = inconclusive; . = not tested or not shown; [ ] = remark or other dose. Calls come from the whole dose curve; as a rule, active = well fitted curve in the direction sought with a large enough effect; inconclusive = small, poorly fitted or top-dose-only effect, or another doubt; inactive = no such curve, though single readings can be large; an effect the other way counts as inactive or inconclusive. Potency is the fitted concentration of half-maximal effect.

SMILES	HT1080NT lethal	KB-3-1 tox	KB-V1 MDR tox	MCF10A rereplic	SW480 rerep	HT1080 IDH1KD tx
CCCOc1ccc(C2C(=O)N(C3CCCCCC3)CC(=O)N2Cc2ccco2)cc1OC (configuration not stated)	-12%	i	1.3µM*	9%	8%	-7%
CCOc1c(OC(C)=O)ccc(/C=C/c2ccc3cccc(OC(C)=O)c3n2)c1[N+](=O)[O-]	?	?	12µM*	?	?	?
CCN1CCN(c2ccc(S(=O)(=O)N3CCCCC3)cc2NC(=O)c2sccc2C)CC1	0%	i	?	-1%	0%	-3%
COc1cc2c(cc1OC)CN(CCC(C)c1ccc(Cl)cc1)CC2 (configuration not stated)	-38%	i	i	?	-4%	15µM*
Cc1ccc(NC(=S)NC(=O)c2c(-c3ccccc3Cl)noc2C)cc1	10%	i	21µM*	16%	-5%	5%
CCN(CC(=O)Nc1ccc(NC(C)=O)cc1)C(=O)CC1OC(=O)c2ccccc21 (configuration not stated)	12%	i	i	3%	-1%	5%
Cc1ccc(OC(C)C(=O)N(C)Cc2ccccc2)c([N+](=O)[O-])n1 (configuration not stated)	5%	i	i	10%	-1%	3%
COc1ccc(-n2nc3cc(C)c(N)cc3n2)cc1Cl	4%	i	i	3.3µM*	15µM*	0%
O=C(N/N=C/c1ccc(Br)s1)c1ccncc1	-22%	i	i	?	10µM*	-16%
Cc1ccc(S(=O)(=O)CCC(=O)NCc2ccccc2F)cc1	-1%	i	i	2%	0%	4%
CCCN(C(=O)CSc1nnc(-c2ccc3c(c2)OCO3)o1)C1CCS(=O)(=O)C1 (configuration not stated)	2%	i	i	.	.	7%
O=C(CSc1nnnn1-c1ccc2c(c1)OCO2)NCc1ccccc1	?	7.3µM*	12µM*	26%	16µM*	13µM*
N#Cc1cccc(Cn2cc(C(F)(F)F)ccc2=O)c1	1%	i	i	1%	-3%	4%
CCC(C)NC(=O)Cn1c(=O)n(-c2ccc(C)c(C)c2)c(=O)c2c(C)c(C(=O)N(CC)CC)sc21 (configuration not stated)	.	i	?	.	.	.
Cc1ccc(C)c(C(=O)COC(=O)CN2C(=O)C3C4CCC(C4)C3C2=O)c1 (configuration not stated)	7%	i	i	5%	?	2%
CCOC(=O)c1ccc(NC(=O)CSc2ccc(-c3sc(C)nc3C)nn2)cc1	.	i	i	.	.	.
Cn1c(CSCc2ccc(F)cc2)nnc1SCC(=O)N1CCN(c2ccccc2)CC1	-23%	?	16µM*	3%	-5%	-21%
Cc1ccc(C)c(NS(=O)(=O)c2cc(C(=O)Nc3ccccc3-c3ccccc3)ccc2C)c1	?	?	4.6µM*	19%	17%	?
C(=C\c1ccncc1)/c1ccccc1	24%	i	i	5%	-8%	19%
O=c1[nH]c(CN2CCN(S(=O)(=O)/C=C/c3ccccc3)CC2)nc2cc(Cl)ccc12	9.2µM*	23µM*	?	18µM*	?	21µM*
CCN(CC)C(=O)Cn1ncc2c([nH]c3ccccc32)c1=O	.	i	i	.	.	.
Cc1ccc(C)c(N2CCN(C(=O)c3ccc4nc(-c5ccco5)c(-c5ccco5)nc4c3)CC2)c1	?	18µM*	?	?	18µM*	?
Nc1ccc(C=Cc2ccc(N)cc2)cc1	-28%	i	i	.	.	?
CCCCCc1ccc(-c2ccc(OC)cc2)nc1	18%	i	i	10%	1%	11%
Clc1cccc(CNc2nnnn2-c2ccccc2)c1	-5%	?	23µM*	?	-3%	-14%
SMILES	HT1080NT lethal	KB-3-1 tox	KB-V1 MDR tox	MCF10A rereplic	SW480 rerep	HT1080 IDH1KD tx
Cc1nnsc1NC(=O)OCc1ccc(Cl)cc1Cl	-6%	i	i	0%	-6%	-14%
O=c1c2ccccc2c(=O)n(-c2ccccc2)n1CCCCBr	7%	i	i	7.3µM*	-2%	0%
Cc1c(C(=O)NCc2ccoc2)oc2ccc3c(c12)C(=O)CC(C)(C)O3	0%	i	18µM*	?	4%	?
O=C(CCN1C(=O)/C(=C/c2ccccc2Cl)SC1=S)NCCCN1CCOCC1	3%	15µM*	i	-4%	?	-9%
O=C1NC2(CCC3(CC2)OCCO3)NN1c1ccc(Cl)cc1	?	?	i	?	?	6.5µM*
COCc1cccc(C(=O)NC(c2ccccc2)c2ccccc2)c1	8%	i	i	-2%	1%	0%
CCCCOc1ccc(CN=C(N)N)cc1Cl	?	?	i	?	20%	?
Cc1ccc(S(=O)(=O)Nc2ccc3c(c2)C(=O)N([C@@H](C)CO)C[C@@H](C)[C@@H](CN(C)S(=O)(=O)c2ccccc2)OCCCC[C@H](C)O3)cc1	-14%	i	i	.	.	-3%
Cc1ccc(F)c(CNC(=O)C2CCC(=O)N(CCCN3CCCC3=O)C2)c1F (configuration not stated)	5%	i	?	-2%	3%	13%
COc1ccc(C2CC(c3ccccc3)=NN2C(=O)COC(=O)/C=C/c2ccc(O)c(OC)c2)cc1 (configuration not stated)	-18%	i	i	-2%	23%	-2%
CN(Cc1ccccc1)C(=S)NC(=O)c1ccc(-c2ccccc2)cc1	-25%	i	i	10%	1%	?
Oc1c(Cl)cc(Cl)cc1C=Nc1ccc2c(c1)OCCO2	-18%	i	i	?	4%	-16%
COc1ccc2c(c1)-c1c(ssc1=S)C(C)(C)N2C(=O)CSC1=NCCS1	-4%	i	i	0%	6%	-22%
CCN1CCN(C(=O)c2ccc3c(c2)N(Cc2ccc(C)cc2)CCS3)CC1	-15%	i	i	3%	?	-1%
CN(C)CCCN(C(=O)/C=C/c1cccs1)c1nc2c(F)cccc2s1	?	?	?	26µM*	?	?
COc1cc(-c2nc3n(n2)C(c2ccc(F)cc2)C2=C(CCCC2=O)N3)cc(OC)c1OC (configuration not stated)	-15%	i	i	-1%	1%	-27%
CN(C)CCCN(C(=O)CCOc1ccccc1)c1nc2c(F)cccc2s1	15µM*	?	i	?	?	7.3µM*
Cc1ccc(S(=O)(=O)N(Cc2ccccc2)c2ccccc2C(=O)NCc2ccco2)cc1	11µM*	i	i	?	3%	3%[9.24 µM]
CCCC1=NN2C(=N)/C(=C\c3cc(C)n(-c4cc(C)cc(C)c4)c3C)C(=O)N=C2S1	9%	i	?	21µM*	1%	8%
Cc1ccc(C)c(NC(=S)NNC(=O)c2cc3c(s2)CCC(C)C3)c1 (configuration not stated)	3%	i	i	?	-2%	12%
COc1ccccc1Sc1nc(-c2ccccn2)ncc1OC	-9%	?	i	-3%	?	?

Compound activity as filed in PubChem.
